This is a sample that favours compounds with a hit; in the whole collection about 1.9% have one here.
ClpP mod: qHTS Assay for Activators of ClpP; ATP-dependent Clp protease proteolytic subunit (Bacillus subtilis (strain 168)), P80244; purified B. subtilis ClpP, FRET peptide cleavage, 20 min; Potency, µM (titrated, usually from 57.5 µM), for inactives: top-dose activity change, negative = active; 340,000 compounds, 1.9% hits; active = well fitted falling curve with a large enough effect; inconclusive = small, poorly fitted or top-dose-only effect; inactive = no such curve, though single readings can be large or run the other way; note: potency is the fitted concentration of half-maximal effect; the source files actives as falling curves though it sought activators and does not explain the sign; nearly all actives have a fitted effect of over 65% in size
Target sequence (P80244 whole entry, looked up): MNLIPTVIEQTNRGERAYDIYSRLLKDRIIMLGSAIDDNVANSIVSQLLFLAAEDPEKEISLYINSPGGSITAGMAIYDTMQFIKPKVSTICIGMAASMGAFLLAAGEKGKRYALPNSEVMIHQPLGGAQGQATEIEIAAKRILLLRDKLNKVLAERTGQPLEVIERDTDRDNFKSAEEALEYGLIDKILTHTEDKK
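ClpP 10 microg/mL final, pH 8 Tris/KCl buffer with BSA, glycerol, Tween-20; compound pinned in; FRET-FV substrate; RT 20 min; Ex320/Em430; ΔFRET vs ADEP 5.8 microM, DMSO, no enzyme.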
PKM2 activator: activators of human pyruvate kinase M2; P14618; 260,000 compounds, 0.34% hits; AID 1631; purified PKM2, Kinase-Glo ATP luminescence, activation; response scale: 0% is enzyme alone, no compound; Potency, µM (doses to about 57.5 µM), for the others: at the highest dose activation, usual class: activators; note: potency is the fitted concentration of half-maximal effect; % is set by controls: 0 for no effect and ±100 for the full control effect; nearly all actives have a fitted effect of over 55% in size
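Kinase-Glo luminescence reports ATP generated from ADP (0.1 mM) and PEP (0.5 mM) by purified hPK-M2 after 1 h at room temperature, pH 7.2 imidazole buffer; intermediate enzyme activity allows detecting inhibitors and activators.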
USP2a inh: USP2a (human) protease inhibition | O75604 | USP2 core, Ub-CHOP2 coupled fluorogenic reporter, 485/531 | Potency, µM (titrated, usually from 38.3 µM), inactives show top-dose activity change, negative = inhibition, most hits filed as inhibitors | AID 463254 | 330,000 compounds, 0.01% hits;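 note: potency is the fitted concentration of half-maximal effect; plate controls were DMSO wells for no effect and full inhibition by NEM control for full effect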
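Cell-free coupled assay: 10nM USP2 core preincubated 30min RT with compound in Tris-HCl pH 8.0/CaCl2/CHAPS buffer, then 25nM Ub-CHOP2 and 25nM reporter substrate; fluorescence (Ex 485/Em 531) read after 60min RT, normalized to NEM inhibition, concentration-response curves fitted.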
IL-2 act: activators of IL-2; IL-2 activation reporter assay, cell-based qHTS; stimulated with anti-CD3/CD4/CD28 beads; in transgenic mouse T cells; activation, % (series mostly up to about 46 µM); 360,000 compounds, 0.065% hits; AID 652025; in the data active = activation above about 50%; inconclusive = mostly about 30% to 49%; note: 0% is about no effect
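EGFP and DsRed fluorescence is measured by plate cytometry in unstimulated transgenic mouse T cells exposed to compound for 60 minutes, then stimulated 18 hours at 37 degrees C with anti-CD3/anti-CD4 beads plus anti-CD28.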
Pin1 inh: inhibitors of human Pin1 | Pin1 FP peptide displacement, HiFluor488, 10 min | Potency, µM (series often up to 115 µM), inactives show at the top dose activity, negative = inhibition, most hits filed as inhibitors | 390,000 compounds, 0.009% hits | AID 504891; active = well fitted inhibition curve with a large enough effect in the polarisation, with a control signal flat, not every such curve was filed as active; inconclusive = small, poorly fitted or top-dose-only effect, or effect the other way, or a change in a side signal; inactive = no such curve, though single readings can be large or run the other way; the % refers to the polarisation; note: potency is the fitted concentration of half-maximal effect; % is set by controls: 0 for no effect and ±100 for the full control effect
Target sequence (Q13526 whole entry, looked up): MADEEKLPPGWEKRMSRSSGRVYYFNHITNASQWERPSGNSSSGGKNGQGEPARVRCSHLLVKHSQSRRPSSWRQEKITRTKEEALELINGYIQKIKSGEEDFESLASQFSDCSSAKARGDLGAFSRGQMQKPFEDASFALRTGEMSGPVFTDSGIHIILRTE
Integrin act MD: activators of alpha7 integrin expression for muscular dystrophy; AID 624291; alpha7betagal myoblasts, beta-gal FDG fluorescence, 48 h; Potency, µM (top dose mostly 38.3 µM), inactives show at the top dose activation, hits mostly activators; 350,000 compounds, 0.064% hits;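 note: potency is the fitted concentration of half-maximal effect; 100% = response of the positive control SU9516; nearly all actives have a fitted effect of over 60% in size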
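alpha7betagal+/- myoblasts (passage 13, 250/well) treated 48 h at 37C with compounds at 1:260 dilution of DMSO stock. Lysed, then beta-galactosidase activity read as FDG fluorescence (ex 480/em 540) after 30 min, with pre-read for autofluorescence.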
* = called active by the depositor; ? = inconclusive; / = no result given; ! = not confirmed by another sample; [ ] = another dose, or the depositor's remark. Unless noted, calls come from the whole dose curve; as a rule, active = well fitted curve in the direction sought with a large enough effect; inconclusive = small, poorly fitted or top-dose-only effect, or another doubt; inactive = no such curve, though single readings can be large; an effect the other way counts as inactive or inconclusive.

SMILES	ClpP mod	PKM2 activator	USP2a inh	IL-2 act	Pin1 inh	Integrin act MD
CC(=O)Nc1ccc(S(=O)(=O)N2CCc3nc(-c4ccccc4)c4c(c3C2)CO[C@@H](C)C4)cc1	/	-3%[11.5 µM]	/	/	/	/
N#Cc1c(C(F)(F)F)cc(-c2cccs2)nc1SCc1ccc(F)cc1	-30%	/	/	/	0%	/
O=C(NCCNc1nccc(C(F)(F)F)n1)c1cccc(C(F)(F)F)c1	1%	-1%	1%	1	-5%	-23%
O=C(CCN1C(=O)/C(=C/C=C/c2ccccc2)SC1=S)Nc1cccnc1	0%	26%	4%	69*	?	-35%
CC(=O)Nn1c(-c2ccccc2)cc2ccccc21	14µM*	-2%	0%	-4	-8%	8%
CC(=O)Nc1cccc(-c2cn3ccccc3n2)c1	/	-4%	4%	-1	-4%	?
CCn1c(C(=O)NCc2cccc(Br)c2)cc2oc3ccccc3c21	4%	/	/	/	-2%	/
O=S(=O)(c1ccc(OC(F)(F)F)cc1)N1CCN(c2nc(-c3ccccc3)nc3ccccc23)CC1	-21%	/	/	/	78%	/
Cc1ccc(C(C(=O)NC(C)(C)C)N(Cc2ccco2)C(=O)Cn2nnc(-c3cccs3)n2)cc1 (stereo unspecified)	25µM*	-5%	-1%	0	-5%	-19%
N#Cc1c(NCCN)nc(-c2ccco2)c2c1CCCC2	8.9µM*	-1%	0%	0	15%	-56%
Cc1ccc(C)c(-n2c(-c3ccc4c(c3)OCO4)n[nH]c2=S)c1	28µM*	5%	-4%	-2	0%	-11%
COc1ccc2c(c1)[nH]c1c(=O)n(CCCN3CCOCC3)cnc12	-13%	-2%	-2%	0	4%	-4%
CC(NC(=O)COC(=O)c1ccco1)C12CC3CC(CC(C3)C1)C2 (stereo unspecified)	/	/	/	/	0%	/
COc1cccc2c1Oc1ncccc1N(c1ccc(C(=O)NCc3ccccc3C)s1)C2	32µM*	/	/	/	33%	/
COC(=O)c1ccccc1NC(=O)N1CCN(c2ccccc2F)CC1	/	-6%	-2%	-1	-7%	17%
N#CC1=C(N)N(c2ccccc2)C(c2cccc([N+](=O)[O-])c2)C1(C#N)C#N (stereo unspecified)	1%	11%	-1%	-5	-6%	-23%
N#CC1(NC(=O)CSc2n[nH]c(-c3ccccc3)n2)CCCCC1	14µM*	/	0%	0	1%	1%
CCCCN(C)CCNC(=O)c1cc2c(-c3cccc(OC)c3)nn(C)c2s1	/	/	0%	0	3%	-45%
COc1ccc(C2C(C(=O)N3CCOCC3)=C(C)NC3=C2C(=O)CC(C)(C)C3)c(OC)c1 (stereo unspecified)	16µM*	-3%	0%	0	-4%	-2%
CCc1ccccc1NC(=S)N1CCN(c2cccc(OC)c2)CC1	10µM*	-1%	0%	0	0%	-9%
Cc1ccc2c(c1)c1c3n2CCN(C(=O)c2cccc(C(F)(F)F)c2)C3CCC1 (stereo unspecified)	-3%	/	/	/	1%	/
COc1ccc(-c2[nH]c(-c3ccccc3)nc2SCC(=O)NC2CCCC2)cc1	22µM*!	0%	-1%	-4	0%	6%
COc1ccc(-c2nc(NC(=O)CSc3nnc(C)s3)ns2)cc1	18µM*	-2%	1%	1	28%	3%
Cc1ccc(CN2CCNC(=O)C2CC(=O)NCc2cc(C)n(C)n2)cc1 (stereo unspecified)	32µM*	3%	4%	-3	?	0%
CC(=O)c1cc2ccccc2c2ccccc12	-1%	/	/	/	/	/
SMILES	ClpP mod	PKM2 activator	USP2a inh	IL-2 act	Pin1 inh	Integrin act MD
CCC(C)C(NC(=O)OC(C)(C)C)C(=O)NC1COC2CC(n3cc(F)c(=O)[nH]c3=O)OC12 (stereo unspecified)	/	/	/	/	-30%	/
COc1ccc(CNC(=O)Nc2cccs2)cc1OC	-1%	18µM*	3%	0	14%	0%
Cc1cc2oc(=O)cc(CN(C)Cc3ccccc3)c2cc1C	-5%	/	/	0	/	/
CCc1[nH]c(=O)c(C#N)c2c1COC(C)(C)C2	25µM*	1%	8%	-3	-2%	19%[7.66 µM]
CC1(C)Cc2[nH]c(=O)c(C#N)cc2CS1	14µM*	-6%	-1%	0	-1%	5%
Cc1cccc(Cn2ncc3c4sc(C)cc4n(C)c3c2=O)c1	/	/	/	/	2%	/
COc1cccc(Nc2ncnc3ccccc23)c1	-17%	6%	6%	-1	1%	-7%
Cc1ccnc(NS(=O)(=O)Cc2ccccc2)c1	40µM*	7%	1%	-1	-3%	-1%
CCc1ccc(OCC(=O)Nc2cc(-c3nc4cc(C)ccc4o3)ccc2C)cc1	4µM*	/	/	/	4%	/
CC(=O)Nc1ccc2c(c1)[nH]c(=O)c1ccccc12	32µM*	/	/	-2	4%	2%
CNC(=O)COc1ccccc1C(=O)Nc1ccc2c(c1)oc1ccccc12	4µM*	-3%	-2%	2	25%	6%
C=C1CCN(C(C)C(=O)OCc2ccc(C)cc2)S(=O)(=O)c2ccccc21 (stereo unspecified)	/	/	/	/	6%	/
COc1cccc(C(=O)N(Cc2ccccc2)Cc2cc3cc4c(cc3[nH]c2=O)OCCO4)c1	28µM*	1%	2%	-2	4%	-14%
CC(C)c1nn2c(=O)cc(COC(=O)c3ccccc3NC(=O)c3cccc(Cl)c3)nc2s1	10µM*	/	/	/	-7%	/
COc1ccc(-c2nc3ccncc3[nH]2)cc1OC	28µM*	-27%	2%	2	-4%	-12%
CC(=O)Nc1cc2c3ccccc3ccc2c2ccccc12	32µM*	/	/	0	0%	19%
COc1cc2c(cc1NC(=O)CSCC(=O)O)oc1ccccc12	-2%	-7%	0%	-4	-5%	5%
O=C1N(Cc2ccc(F)cc2)CCN1c1ccc(F)cc1	0%	0%	6%	-2	3%	28%
COc1ccc(-c2c[n+]3c4n2CCCCC4=C(c2ccc(Br)cc2)C3)cc1	22µM*	-1%	-21%	-1	27%	-62%
c1ccc(Cn2nnnc2C(c2ccccc2)N2CCN(Cc3ccncc3)CC2)cc1 (stereo unspecified)	2%	/	/	/	0%	/
NC(=O)c1cc([N+](=O)[O-])ccc1NCc1cccc2ccccc12	0%	/	-7%	0	-2%	-7%

Bioassay records as filed in PubChem.
